Values joined by “and” are separate entries in the source; they are usually repeats but may differ in a detail not shown here. Equal values may be shown once. Inconclusive results are not listed. Some structures have more than one record in an assay (separate samples or runs), and their calls can disagree. Active and inactive are the calls of the source. The calls were made as follows, unless noted: active = hit-call score of the fitted dose curve at least 0.9, where 1 is the maximum; inactive = score below 0.9.
Assays:
[1] = TAMU_PeakParms_SingleDonor1434_Chronotropy: Texas A&M University (TAMU) 1.5-hr Human Induced Pluripotent Stem Cell (iPSC)-derived Cardiomyocytes Calcium (Ca+2) Flux Assay for Cardiotoxicity: Chronotropy (changes in peak frequency) (AID 2284217); conditions: actives raise or lower the signal
In short: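 Using fluorescent Ca2+ flux, average beats per second are measured in human iPSC-derived cardiomyocytes treated 90 min (0.5% DMSO vehicle, 0.2–100 uM). Non-beating data points are removed; activity is modeled in both directions relative to DMSO controls.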

[2] = CCTE_Shafer_MEA_dev_correlation_coefficient_mean: CCTE's Neural Network Formation Assay for Mean Correlation Coefficient, Shafer Lab (AID 2284093);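 as to AC50: well mean pairwise spike train correlation integrated as AUC over recording days 5 to 12; potency fitted for loss of correlation relative to DMSO vehicle wells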
In short: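 Extracellular firing from rat cortical networks on 48-well MEAs, DMSO-referenced, negative fitting direction. Compound present from plating to DIV12; mean pairwise correlation per well integrated over DIV5–12 recordings by trapezoidal AUC.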

[3] = CCTE_Mundy_HCI_hNP1_Pro_ResponderAvgInten: CCTE's Proliferation Assay in human neuroprogenitor cells, Mundy Lab (AID 2284224; active = hit-call score of the fitted dose curve at least 0.9, where 1 is the maximum;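 also: human neural progenitor cells hNP1 derived from WA09 embryonic stem cells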)
In short: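 Proliferation read as average intensity of BrdU-positive cells, imaged at 26.25 h post-dosing: chemical exposure started after 40–44 h culture, BrdU during final 4 h, paraformaldehyde fixation. Positive-direction fit relative to DMSO.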

[4] = UKN2_HCS_IMR90_neural_migration: University of Konstanz (UKN) Leist Lab Neural Crest Cell Migration Assay in human induced IMR90 Pluripotent Stem Cells (UKN2) (AID 2284204); conditions: actives raise or lower the signal
In short: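 Stopper-exclusion migration (cMINC), human iPSC-derived neural crest cells; N2-S + EGF/FGF; compound added 24 h post-stopper removal, 24 h exposure. Readout: calcein-AM/Hoechst 30 min, HCS fluorescence imaging; bidirectional fitting, DMSO baseline.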

[5] = UKN4_HCS_LUHMES_neurite_outgrowth: University of Konstanz (UKN) Leist Lab Neurite Outgrowth Assay in human LUHMES cells (UKN4) (AID 2284206); conditions: actives raise or lower the signal
In short: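 Human LUHMES cells were differentiated for two days, replated and treated with chemicals for 24 h. Neurite outgrowth was quantified as calcein-stained neurite area by HCS imaging, fitted bidirectionally relative to DMSO.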

[6] = IUF_NPC1b_proliferation_BrdU_72hr: Leibniz Research Institute for Environmental Medicine (IUF) 72-hour Neural Progenitor Cell Bromodeoxyuridine (BrdU) Proliferation Assay (NPC1b) (AID 2284207)
In short: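 Luminescent BrdU ELISA measured DNA synthesis during the last 16 h of a 72 h exposure of primary human neural progenitor spheres grown with EGF and FGF. Signal was fitted relative to DMSO controls.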

[7] = IUF_NPC1_viability_72hr: Viability Assessment at 72 hours in the Leibniz Research Institute for Environmental Medicine (IUF) Neural Progenitor Cell Proliferation Assay (NPC1) (AID 2284209)
In short: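 Spheres of primary human neural progenitors were plated singly in proliferation medium and treated for 72 h. Mitochondrial reduction of resazurin was then measured by fluorescence and analysed against DMSO controls.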

[8] = CCTE_Mundy_HCI_Cortical_Synap_Neur_Matur_NeuriteSpotCountPerNeuriteLength: CCTE's Synaptogenesis and Neurite Maturation Assay in rat cortical cells for Neurite Spot Count per Neurite Length, Mundy Lab (AID 2284210)
In short: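 Read-out: synaptophysin puncta counted along MAP2-stained neurites, normalised to neurite length, by automated high-content imaging. Rat cortical cells; AraC DIV 5; chemical dosing DIV 7; termination DIV 12. DMSO baseline.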

[9] = CCTE_Mundy_HCI_Cortical_Synap_Neur_Matur_BPCount: CCTE's Synaptogenesis and Neurite Maturation Assay in rat cortical cells for Branch Point Count, Mundy Lab (AID 2284211)
In short: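 HCI read-out of branch points from MAP2/synaptophysin/Hoechst immunofluorescence; rat cortical cultures, AraC DIV 5, dosing DIV 7, fixed DIV 12; fit in positive direction vs DMSO baseline.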

[10] = CCTE_Mundy_HCI_Cortical_NOG_NeuriteCount: CCTE's Neurite Outgrowth Assay in rat cortical cells for Neurite Count, Mundy Lab (AID 2284212);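 also: cells fixed about two days after chemical exposure began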
In short: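 Rat cortical primary cells; compound added 2 h post-plating, 1/10 dilution of working solution. Anti-betaIII-tubulin/AF488 ICC; ArrayScan neurite count vs DMSO.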

[11] = CCTE_Mundy_HCI_Cortical_NOG_NeuriteLength: CCTE's Neurite Outgrowth Assay in rat cortical cells for Neurite Length, Mundy Lab (AID 2284213);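 as to AC50: neurites imaged about 48 to 50 h after chemical exposure began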
In short: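 First, rat primary cortical cells were plated and, 2 h later, given test chemical as a 1/10 dilution. Finally, βIII-tubulin immunostaining enabled automated imaging of neurite length.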

[12] = CCTE_Mundy_HCI_Cortical_Synap_Neur_Matur_NeuriteLength: CCTE's Synaptogenesis and Neurite Maturation Assay in rat cortical cells for Neurite Length, Mundy Lab (AID 2284214)
In short: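 Cultures of rat primary cortical cells received chemical at DIV 7 and were fixed at DIV 12, after glial arrest with AraC at DIV 5. Neurite length was measured by automated imaging of MAP2 immunofluorescence.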

[13] = CCTE_Mundy_HCI_Cortical_Synap_Neur_Matur_NeuriteSpotCountPerNeuron: CCTE's Synaptogenesis and Neurite Maturation Assay in rat cortical cells for Neurite Spot Count per Neuron Count, Mundy Lab (AID 2284215)
In short: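 Rat cortical primary cultures; AraC DIV 5 to arrest glia; dosing + media change DIV 7; fixed DIV 12. Anti-MAP2/anti-synaptophysin, Hoechst nuclei; HCI puncta count per neuron, positive fitting direction vs DMSO.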

[14] = CCTE_Mundy_HCI_Cortical_Synap_Neur_Matur_SynapseCount: CCTE's Synaptogenesis and Neurite Maturation Assay in rat cortical cells for Synapse Count, Mundy Lab (AID 2284218)
In short: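 Cells were plated, allowed 2 hr to attach, treated with AraC at DIV 5, then exposed to chemicals from DIV 7 until DIV 12. After fixation and MAP2/synaptophysin immunolabelling, synapses per neuron were quantified by automated imaging against DMSO.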

[15] = CCTE_Mundy_HCI_hN2_NOG_NeuriteCount: CCTE's Neurite Outgrowth Assay in human hN2 cells for Neurite Count, Mundy Lab (AID 2284219; active = hit-call score of the fitted dose curve at least 0.9, where 1 is the maximum)
In short: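 In this morphology assay, hNP1-derived neurons received test chemical 2 h post-plating and were fixed two days later in warm paraformaldehyde/sucrose containing Hoechst 33342. Neurites, labelled by rabbit anti-βIII-tubulin (1:800) and Alexa Fluor-488 (1:500), were counted automatically.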

[16] = CCTE_Mundy_HCI_hN2_NOG_NeuriteLength: CCTE's Neurite Outgrowth Assay in human hN2 cells for Neurite Length, Mundy Lab (AID 2284220; active = hit-call score of the fitted dose curve at least 0.9, where 1 is the maximum)
In short: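 Read-out is neurite length from high-content imaging of βIII-tubulin/Alexa Fluor-488-labelled neurons, referenced to DMSO controls.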

[17] = CCTE_Mundy_HCI_hN2_NOG_NeuronCount: CCTE's Neurite Outgrowth Assay in human hN2 cells for Neuron Count, Mundy Lab (AID 2284221; active = hit-call score of the fitted dose curve at least 0.9, where 1 is the maximum)
In short: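 Read-out is the number of betaIII-tubulin-positive neurons imaged by automated high-content analysis, with DMSO as negative control.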

[18] = CCTE_Mundy_HCI_Cortical_Synap_Neur_Matur_NeuriteCount: CCTE's Synaptogenesis and Neurite Maturation Assay in rat cortical cells for Neurite Count, Mundy Lab (AID 2284222)
In short: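 In this multiplexed morphology readout, rat primary cortical neurons are fixed at DIV 12 following dosing at DIV 7 and stained for MAP2, synaptophysin and nuclei. High-content image analysis yields neurite count.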

[19] = CCTE_Mundy_HCI_Cortical_Synap_Neur_Matur_CellBodySpotCount: CCTE's Synaptogenesis and Neurite Maturation Assay in rat cortical cells for Cell Body Spot Count, Mundy Lab (AID 2284223)
In short: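 Rat cortical neurons; AraC @ DIV 5; dose + media change DIV 7; fix DIV 12; anti-MAP2/anti-synaptophysin IF, Hoechst; HCI count of soma synaptophysin puncta/neuron; DMSO = negative control.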

[20] = IUF_NPC1a_proliferation_area_72hr: Leibniz Research Institute for Environmental Medicine (IUF) 72-hour Neural Progenitor Cell Proliferation Area Assay (NPC1a) (AID 2284208)
In short: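 Spheres of 0.3 mm are plated singly in growth-factor medium and exposed from day 0. After three days at 37C and 5% CO2, sphere area is measured by phase contrast imaging, with activity referenced to DMSO.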

Measured: AC50

CC(C)C(=O)Nc1ccc([N+](=O)[O-])c(C(F)(F)F)c1
inactive: [1]

OC(O)(C(F)C(O)(O)C(F)(F)F)C(F)(F)F
active: [2] 2.98 µM
inactive: [2]

FC(F)(F)COC(OCC(F)(F)F)OCC(F)(F)F
inactive: [2]

FC(F)(F)C(F)(F)C(F)(F)C(F)(F)C(F)(F)C(F)(F)I
inactive: [2] | [3]

CCCC(CCC)C(=O)O
active: [5] 7760 µM | [6] 1040 µM | [7] 2090 µM
not listed: [3] | [20]
inactive: all other assays above

Cn1cc[nH]c1=S
not listed: [1] | [3] | [4] | [5] | [15] | [16] | [17]
inactive: all other assays above

C[C@]12C=CC(=O)C=C1CC[C@H]1[C@@H]3C[C@@H](O)[C@](O)(C(=O)CO)[C@@]3(C)C[C@H](O)[C@@]12F
active: [2] 0.202 µM | [8] 23.9 µM | [9] 2.18 µM | [10] 22.7 µM | [11] 19.7 µM | [12] 2.59 µM | [13] 3 µM | [14] 4.2 µM | [18] 18.8 µM | [19] 15 µM
inactive: [3]

NCC(F)(F)C(F)(F)C(F)(F)C(F)(F)F
inactive: [2]

COc1cc2c(c(OC)c1OC)-c1ccc(OC)c(=O)cc1[C@@H](NC(C)=O)CC2
active: [2] 0.0234 µM | [9] 0.0374 µM | [10] 0.0172 µM | [11] 0.0124 µM | [12] 0.0354 µM | [13] 0.0297 µM | [14] 0.0302 µM | [15] 0.00966 µM | [16] 0.00931 µM | [17] 0.0262 µM | [18] 0.44 µM | [19] 0.0427 µM
inactive: [8] | [1]

c1ccc2c(c1)-c1cccc3c1c-2cc1ccccc13
inactive: [2]
active: [1] 4.53 µM

O=C(Cl)C(F)(F)C(F)(F)C(F)(F)C(=O)Cl
inactive: [2]

NC(=O)N1c2ccccc2C=Cc2ccccc21
active: [5] 150 µM
not listed: [1] | [3] | [6] | [7] | [20]
inactive: all other assays above

OC(Cn1cncn1)(Cn1cncn1)c1ccc(F)cc1F
not listed: [1] | [3] | [4] | [5] | [6] | [7] | [17] | [20]
inactive: all other assays above

c1ccc2cc3ccccc3cc2c1
inactive: [2] | [8] | [9] | [10] | [11] | [12] | [13] | [14] | [18] | [19]
active: [1] 20.2 µM

OCCC(F)(F)C(F)(F)C(F)(F)C(F)(F)F
active: [2] 3.75 µM

CCN(CC)C(=S)SSC(=S)N(CC)CC
active: [2] 110 nM and 63.3 nM | [1] 8.82 µM

NNC(=O)c1ccncc1
not listed: [1] | [3] | [4] | [5] | [6] | [7] | [17] | [20]
inactive: all other assays above

CC[C@H](C)C(=O)O[C@H]1C[C@H](O)C=C2C=C[C@H](C)[C@H](CC[C@@H](O)C[C@@H](O)CC(=O)O)[C@H]21
active: [2] 4.32 µM

Nc1ccn([C@@H]2O[C@H](CO)[C@@H](O)[C@@H]2O)c(=O)n1
inactive: [4] | [5] | [6] | [8] | [9] | [12] | [13] | [14] | [19]
active: [2] 89.9 nM and 112 nM | [20] 0.109 µM | [7] 0.191 µM | [8] 23.2 µM | [9] 7.42 µM | [10] 9.69 µM and 4.75 µM | [11] 9.08 µM and 3.77 µM | [12] 11.9 µM | [13] 12.4 µM | [14] 12.4 µM | [18] 12.6 µM and 15 µM | [19] 11.7 µM | [3] 9.56 nM and 3.83 nM

OC[C@H]1O[C@@](CO)(O[C@H]2O[C@H](CO)[C@@H](O)[C@H](O)[C@H]2O)[C@@H](O)[C@@H]1O
inactive: [1]

CCOc1ccc2[nH]cc(C(=O)NCc3ccccc3)c(=O)c2n1
inactive: [2]
